This is an account of results in PubChem BioAssay (EPA / NIEHS).

The source holds several records for some structures; these can differ, active in one and inactive in another. Active and inactive are the calls of the source. How the source made its calls: active means hit-call score of the fitted dose curve at least 0.9, where 1 is the maximum; inactive means score below 0.9.

This assay in a line: ATG_BRE_CIS: Attagene CIS-FACTORIAL HepG2 Assay for human Bone Morphogenetic Protein (BMP) Response Element (BRE) (AID 2282933). Particulars: HepG2 BMP response element reporter, Attagene transcription factor profiling; actives raise or lower the signal. On the procedure: ATG_CIS is a cell-based, multiplexed-readout assay that uses HepG2, a human liver cell line, with measurements taken at 24 hours after chemical dosing in a 24-well plate.ATG_BRE_CIS is one of 52 assay component(s) measured or calculated from the ATG_CIS assay. It is designed to make measurements of mRNA induction, a form of inducible reporter, as detected with fluorescence intensity signals by Reverse transcription polymerase chain reaction (RT-PCR) and Capillary electrophoresis technology.Data from the assay component ATG_BRE_CIS was analyzed into 1 assay endpoint. This assay endpoint, ATG_BRE_CIS, was analyzed with bidirectional fitting relative to DMSO as the negative control and baseline of activity. Using a type of inducible reporter, measures of mRNA for gain or loss-of-signal activity can be used to understand the reporter gene at the transcription factor-level as they relate to the gene SMAD1. Furthermore, this assay endpoint can be referred to as a primary readout, because this assay has produced multiple assay endpoints where this one serves a reporter gene function. To generalize the intended target to other relatable targets, this assay endpoint is annotated to the dna binding intended target family, where the subfamily is Smad protein.
Human liver HepG2 cells are transiently transfected with multiple reporter transcription units (MRTUs) in 6-well plates using FuGene 6 reagent (Roche; 3 ml FuGene/1 mg DNA). The MRTU constructs are regulated by a cis-regulating element (promoter). […] A major difference between the CIS and TRANS system is that in CIS activities of endogenous TFs are measured, whereas the TRANS assay evaluates changes in activities of exogenous, chimeric NR-Gal4 proteins. […] At the end of 24 hour incubation, total RNA was isolated using TriZol reagent (Invitrogen). The isolated RNA is then reverse-transcribed using oligo(dT) primer and Mo-MLV reverse transcriptase (Invitrogen) with DNAse I (Ambion) treatment for 30 min. The one-tenth of the produced cDNA was amplified by PCR using Taq DNA polymerase (Invitrogen) and two reporter sequence-specific primers. The PCR products were fluorescently labeled by primer extension with 6-arboxyfluorescein (6-FAM) 5'-labeled reporter sequence-specific primer (2 min at 95 C, 20 s at 68 C and 10 min at 72 C) and these products were digested with 5U of HpaI (New England Biolabs) for 2h at 37 C. The fragments were purified using Qiaquick PCR columns (Qiagen), analyzed on an ABI 3130xL genetic analyzer (Applied Biosystems) with peak positions identified by using a set of X-rhodamine (ROX)-labeled MapMarker1000 molecular weight standards (BioVentures). The raw capillary electrophoresis data was processed using Attagraph software (Attagene).
On to `COc1ccc([N+](=O)[O-])cc1N`, for which the compound was called inactive.

With `O=[N+]([O-])c1ccc(O)cc1`, the call was inactive. Still for that read-out and setting: the same measure for `c1ccc2cc3c(ccc4ccccc43)cc2c1`: “inactive”.

`ClC1=C(Cl)C(Cl)(Cl)C(Cl)=C1Cl`: the compound was classed as inactive. Usually AC50 stands for the concentration at which the activity in the assay is half-maximal. As to `Cc1oc(-c2ccccc2)nc1CCOc1ccc(C[C@H](Nc2ccccc2C(=O)c2ccccc2)C(=O)O)cc1`, the AC50 was 11 µM (active). On to `CCC(C)(C)C1CCC(O)CC1` (stereo not given), for which the result was inactive. Take `CC(O)C(=O)O` (stereo not given): the call was inactive. With `CC(=O)NC1(c2cccc(F)c2)CCN(CC[C@@]2(c3ccc(Cl)c(Cl)c3)CN(c3ccccc3)C(=O)CO2)CC1`, the AC50 was 61.8 µM (active). Turning to `O=C(O)Cc1cc(I)c(Oc2cc(I)c(O)c(I)c2)c(I)c1`, the compound was classed as inactive and the AC50 is 51 µM (active).

Consider `CCCCCCCC(=O)O`, for which the compound was called inactive. Same read-out and setting: to `CCCOc1sc(C(=O)N2CCC(c3cc(CN)ccc3F)CC2)c(C)c1Br` belongs “inactive”. `CC#C[C@]1(O)CC[C@H]2[C@@H]3CCC4=CC(=O)CCC4=C3[C@@H](c3ccc(N(C)C)cc3)C[C@@]21C`: the AC50 was 22.4 µM (active) [middle of 4 runs].

On to `c1ccc2c(c1)Cc1ccccc1-2`, for which the outcome was inactive. On the same count and under the same terms, to `Oc1cc2ccccc2c2ccccc12` belongs “inactive”; to `CCOC(=O)CC(O)(CC(=O)OCC)C(=O)OCC`, “inactive”.

Turning to `CC(O)CO` (stereo not given), the result was inactive. The same measure, in the same setting: the same measure for `CC(C)(C)CC(C)(C)c1ccc(O)c(-n2nc3ccccc3n2)c1`: “inactive”; for `O=C(OCCOCCOC(=O)c1ccccc1)c1ccccc1`: “inactive”. On the same count and under the same terms, to `NCC(F)(F)C(F)(F)C(F)(F)C(F)(F)C(F)(F)C(F)(F)C(F)(F)F` belongs “inactive”.

As to `C[C@@H]1C[C@H]2[C@@H]3CCC4=CC(=O)C=C[C@]4(C)[C@@]3(F)[C@@H](O)C[C@]2(C)[C@@]1(O)C(=O)COP(=O)(O)O`, the compound was called inactive. Same read-out and setting: to `O=C(/C=C/c1ccc(O)cc1)CC(=O)/C=C/c1ccc(O)cc1` belongs “inactive”; to `Cc1cc(CCN2CCN(c3nsc4ccccc34)CC2)cc2c1NC(=O)CC2(C)C`, “inactive”. On the same count and under the same terms, the same measure for `c1ccc2c(c1)ccc1ccccc12`: “inactive”; for `CCCCC(CC)COC(=O)CCCCC(=O)OCC(CC)CCCC` (stereo not given): “inactive”; for `CCCCOCCO`: “inactive”.

As for `CCN(CC)CCNc1ccc(CNC=O)c2sc3ccc(OC)cc3c(=O)c12`, the AC50 is 0.505 µM (active). Turning to `CN1CCN(c2ccccc2/C=C2\SCCN(c3ccc(Cl)c(Cl)c3)C2=O)CC1`, the call was inactive.

Consider `CC(=O)CC(C)(C)O`, for which the result was inactive. Same read-out and setting: the same measure for `O=c1c(-c2ccc(O)cc2)coc2cc(O)ccc12`: “inactive”; for `CCc1nn(C2CCCCC2)c2cc(C3(C#N)CCC(C(=O)O)CC3)ccc12` (stereo not given): “inactive”. As to `CCCOC(=O)c1ccc(O)cc1`, the call was inactive and the AC50 was 79.3 µM (active).

For the compound `FC(F)(I)C(F)(F)C(F)(F)C(F)(F)C(F)(F)C(F)(F)I`, the call was inactive.

Consider `CCCCC[C@H](O)CC(=O)CCc1ccc(O)c(OC)c1`, for which the call was inactive.

For `OCCC(F)(F)C(F)(F)C(F)(F)C(F)(F)C(F)(F)C(F)(F)C(F)(F)C(F)(F)F`, the compound was classed as inactive. Still for that read-out and setting: to `O=C(O)c1ccccc1C(c1ccc(O)cc1)c1ccc(O)cc1` belongs “inactive”; to `CCCCCCCCCCCCN1CCCC1=O`, “inactive”; to `CCCCCCCCOC(=O)CCCCCCCCC(=O)OCCCCCCCC`, “inactive”. For the compound `C=C(C)C(=O)OCCC(F)(F)C(F)(F)C(F)(F)C(F)(F)C(F)(F)C(F)(F)F`, the compound was called inactive.
